Laboratory results reported in PubChem BioAssay (NCATS).
Results filed as inconclusive are left out. Activity calls are given as the source filed them. Calls come from the whole dose curve; as a rule, active = well fitted curve in the direction sought with a large enough effect; inconclusive = small, poorly fitted or top-dose-only effect, or another doubt; inactive = no such curve, though single readings can be large; an effect the other way counts as inactive or inconclusive. Where a SMILES comes first, the peptide text is derived from it.

Tests used:
NIH3T3 = experiment: qHTS assay to identify novel small-molecules to repurpose for Merkel cell carcinoma treatment (AID 1296009); details: MCC and control cell lines, CellTiter-Glo viability, 72 h; at 44.8 µM (top of the series) unless noted; note: nearly all actives have a fitted effect of over 60% in size
Summary of the method: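 Cells were incubated with compound for 72 hr at 37 degree celsius before CellTiter-Glo addition. Luminescence was normalized with no-cell wells as full cytotoxicity and DMSO as baseline.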

C33A = experiment: Primary qHTS to identify gynecologic anti-cancer compounds using libraries of approved drugs and bioactive compounds (AID 1345084); details: Gynecologic cancer cell panel viability, ATPlite luminescence, 48 h; series mostly up to 57.5 µM; note: % is set by controls: 0 for no effect and ±100 for the full control effect; nearly all actives have a fitted effect of over 55% in size
Summary of the method: (§1)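 Cells, 1,000 per well, plated 16 h, then exposed 48 h at 37 C to compounds. Viability by ATPlite luminescence after 15 min at room temperature.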

CAOV3 = experiment: as above; details: Gynecologic cancer cell panel viability, ATPlite luminescence, 48 h; series mostly up to 57.5 µM
Summary of the method: as §1

CASKI = experiment: as above; details: Gynecologic cancer cell panel viability, ATPlite luminescence, 48 h; series mostly up to 57.5 µM
Summary of the method: as §1

Es-2 = experiment: as above; details: Gynecologic cancer cell panel viability, ATPlite luminescence, 48 h; series mostly up to 57.5 µM
Summary of the method: as §1

HeLa = experiment: as above; details: Gynecologic cancer cell panel viability, ATPlite luminescence, 48 h; series mostly up to 57.5 µM
Summary of the method: as §1

Hek293T = experiment: as above; details: Gynecologic cancer cell panel viability, ATPlite luminescence, 48 h, control line for the selectivity index; series mostly up to 57.5 µM
Summary of the method: as §1

JEG-3 = experiment: as above; details: Gynecologic cancer cell panel viability, ATPlite luminescence, 48 h; series mostly up to 57.5 µM
Summary of the method: as §1

OV90 = experiment: as above; details: Gynecologic cancer cell panel viability, ATPlite luminescence, 48 h; series mostly up to 57.5 µM
Summary of the method: as §1

PA-1 = experiment: as above; details: Gynecologic cancer cell panel viability, ATPlite luminescence, 48 h; series mostly up to 57.5 µM
Summary of the method: as §1

SKOV3 = experiment: as above; details: Gynecologic cancer cell panel viability, ATPlite luminescence, 48 h; series mostly up to 57.5 µM
Summary of the method: as §1

Tov-21-G = experiment: as above; details: Gynecologic cancer cell panel viability, ATPlite luminescence, 48 h; series mostly up to 57.5 µM
Summary of the method: as §1

Tov112D = experiment: as above; details: Gynecologic cancer cell panel viability, ATPlite luminescence, 48 h; series mostly up to 57.5 µM
Summary of the method: as §1

O=C(/C=C/c1ccc(O)c(O)c1)OC[C@H]1O[C@@H](OC2CCCCC2O)[C@H](O)[C@@H](O)[C@@H]1O (stereo partly specified)
inactive: outcome (NIH3T3) inactive [at 17.4 µM] | Potency (C33A) | Potency (CAOV3) | outcome (CASKI) | Potency (Es-2) | Potency (HeLa) | Potency (Hek293T) | Potency (JEG-3) | Potency (OV90) | Potency (PA-1) | Potency (SKOV3) | Potency (Tov-21-G) | Potency (Tov112D)

C/C=C/C=C/C(O)=C1/C(=O)[C@]2(C)C(=O)[C@@](C)(O)[C@H]1[C@H]([C@@]1(C)OC(=O)C(C)=C1O)[C@H]2C(=O)CC/C=C/C
inactive: outcome (NIH3T3) inactive [at 17.4 µM] | Potency (C33A) | Potency (CAOV3) | outcome (CASKI) | Potency (Es-2) | Potency (HeLa) | Potency (Hek293T) | Potency (JEG-3) | Potency (OV90) | Potency (PA-1) | Potency (SKOV3) | Potency (Tov-21-G) | Potency (Tov112D)

c1cc(-c2cc(C3CCNCC3)[nH]n2)ccn1
inactive: outcome (NIH3T3) inactive [at 17.4 µM] | Potency (C33A) | Potency (CAOV3) | outcome (CASKI) | Potency (Es-2) | Potency (HeLa) | Potency (Hek293T) | Potency (JEG-3) | Potency (OV90) | Potency (PA-1) | Potency (SKOV3) | Potency (Tov-21-G) | Potency (Tov112D)

CC(/C=C/C=C(\C)C(=O)O[C@@H]1O[C@H](CO[C@@H]2O[C@H](CO)[C@@H](O)[C@H](O)[C@H]2O)[C@@H](O)[C@H](O)[C@H]1O)=C\C=C\C=C(C)\C=C\C=C(/C)C(=O)O[C@@H]1C[C@](O)(C(=O)O)C[C@@H](O)[C@H]1OC(=O)/C=C/c1ccc(O)c(O)c1
inactive: outcome (NIH3T3) inactive [at 9.27 µM] | activity change, negative = cytotoxicity (C33A) 17.9% [at 11.6 µM] | activity change, negative = cytotoxicity (CAOV3) -20% [at 11.6 µM] | activity change, negative = cytotoxicity (CASKI) 21.7% [at 11.6 µM] | activity change, negative = cytotoxicity (Es-2) 1.04% [at 11.6 µM] | activity change, negative = cytotoxicity (HeLa) 2.81% [at 11.6 µM] | activity change, negative = cytotoxicity (Hek293T) -2.06% [at 11.6 µM] | activity change, negative = cytotoxicity (JEG-3) 7.27% [at 11.6 µM] | activity change, negative = cytotoxicity (OV90) 8.2% [at 11.6 µM] | activity change, negative = cytotoxicity (PA-1) -12.7% [at 11.6 µM] | activity change, negative = cytotoxicity (SKOV3) 3.61% [at 11.6 µM] | activity change, negative = cytotoxicity (Tov-21-G) 0.602% [at 11.6 µM] | activity change, negative = cytotoxicity (Tov112D) -1.9% [at 11.6 µM]

CC1(C)C2CC[C@@]34CC(CC[C@H]3[C@]2(C)CC[C@@H]1O[C@@H]1O[C@H](CO)[C@@H](O)[C@H](O)[C@H]1O)[C@](C)(O)C4 (stereo partly specified)
inactive: outcome (NIH3T3) inactive [at 17.4 µM] | Potency (C33A) | Potency (CAOV3) | outcome (CASKI) | Potency (Es-2) | Potency (HeLa) | Potency (Hek293T) | Potency (JEG-3) | Potency (OV90) | Potency (PA-1) | Potency (SKOV3) | Potency (Tov-21-G) | Potency (Tov112D)

O=C(O)C(Cc1ccccc1)NC(=O)C1CCCN1 (stereo not drawn) (H-Pro-Phe-OH; configuration not given here)
inactive: outcome (NIH3T3) | Potency (C33A) | Potency (CAOV3) | outcome (CASKI) | Potency (Es-2) | Potency (HeLa) | Potency (Hek293T) | Potency (JEG-3) | Potency (OV90) | Potency (PA-1) | Potency (SKOV3) | Potency (Tov-21-G) | Potency (Tov112D)

CC1=CC23[C@H](C=C(C(=O)O)[C@@H]2COC(=O)[C@]3(O)CO)[C@@H]1C (stereo partly specified)
inactive: outcome (NIH3T3) | Potency (C33A) | Potency (CAOV3) | outcome (CASKI) | Potency (Es-2) | Potency (HeLa) | Potency (Hek293T) | Potency (JEG-3) | Potency (OV90) | Potency (PA-1) | Potency (SKOV3) | Potency (Tov-21-G) | Potency (Tov112D)

O=C(O)Cc1cn([C@@H]2O[C@H](CO)[C@@H](O)[C@H](O)[C@H]2O[C@@H]2O[C@H](CO)[C@@H](O)[C@H](O)[C@H]2O)c2ccccc12
inactive: outcome (NIH3T3) inactive [at 17.4 µM] | Potency (C33A) | Potency (CAOV3) | outcome (CASKI) | Potency (Es-2) | Potency (HeLa) | Potency (Hek293T) | Potency (JEG-3) | Potency (OV90) | Potency (PA-1) | Potency (SKOV3) | Potency (Tov-21-G) | Potency (Tov112D)

OC[C@H]1O[C@@H](OCc2ccccc2)[C@H](O)[C@@H](O)[C@@H]1O
inactive: outcome (NIH3T3) | Potency (C33A) | Potency (CAOV3) | outcome (CASKI) | Potency (Es-2) | Potency (HeLa) | Potency (Hek293T) | Potency (JEG-3) | Potency (OV90) | Potency (PA-1) | Potency (SKOV3) | Potency (Tov-21-G) | Potency (Tov112D)

O=C(OC[C@H]1O[C@@H](Oc2ccccc2CO)[C@H](O)[C@@H](O)[C@@H]1O)c1ccccc1
inactive: outcome (NIH3T3) | Potency (C33A) | Potency (CAOV3) | outcome (CASKI) | Potency (Es-2) | Potency (HeLa) | Potency (Hek293T) | Potency (JEG-3) | Potency (OV90) | Potency (PA-1) | Potency (SKOV3) | Potency (Tov-21-G) | Potency (Tov112D)

O=C(Nc1cc(-c2ccccc2)nn1-c1ccccc1)c1ccc([N+](=O)[O-])cc1
inactive: outcome (NIH3T3) | Potency (C33A) | Potency (CAOV3) | outcome (CASKI) | Potency (Es-2) | Potency (HeLa) | Potency (Hek293T) | Potency (JEG-3) | Potency (OV90) | Potency (PA-1) | Potency (SKOV3) | Potency (Tov-21-G) | Potency (Tov112D)

O=C(c1ccc(Cl)c([N+](=O)[O-])c1)N1CCN(c2ccccc2F)CC1
inactive: outcome (NIH3T3) | Potency (C33A) | Potency (CAOV3) | outcome (CASKI) | Potency (Es-2) | Potency (HeLa) | Potency (Hek293T) | Potency (JEG-3) | Potency (OV90) | Potency (PA-1) | Potency (SKOV3) | Potency (Tov-21-G) | Potency (Tov112D)
